MCF10A rerep – induces DNA re-replication in MCF 10a normal breast cells. MCF 10A DNA re-replication, Hoechst nuclear intensity, 48 h. Potency, µM (series often up to 46.1 µM), for inactives: at the highest dose activity, positive = re-replication, usual class: activators. 350,000 tested, 2.9% active; also: % of control where 0% means no effect; nearly all actives have a fitted effect of over 50% in size
HT1080NT lethal – kills 2HG-producing HT-1080-NT fibrosarcoma cells. Potency, µM (highest dose often 46.1 µM), without a hit: at the top dose activity, negative = less viability, actives largely listed as cytotoxic. HT-1080-NT fibrosarcoma viability, CellTiter-Glo ATP luminescence, 48 h. 360,000 tested, 1.6% active;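 also: NT is the 2HG producing partner of a matched IDH1 knockdown line; 0% = DMSO-treated cells and -100% = media-only wells without cells; nearly all actives have a fitted effect of over 55% in size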
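Viability of the 2HG-overproducing fibrosarcoma line after 48 hours of compound exposure at 37 degrees C was determined by luminescence with CellTiter-Glo, and concentration-effect curves were then fitted and categorized.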
HT1080 IDH1KD tx – kills HT-1080 cells with IDH1 knockdown | HT-1080 IDH1 knockdown viability, ATP luminescence, 48 h | Potency, µM (highest dose often 46.1 µM), without a hit: at the top dose activity, negative = toxicity, actives largely listed as cytotoxic | 360,000 tested, 2% active | AID 686971;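 also: 0% = DMSO wells and -100% = cell-free medium wells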
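Cytotoxicity counter-line: IDH1KD HT-1080, 48 h, CellTiter-Glo. Curves classed by r2, magnitude and activity.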
KB-V1 MDR tox – KB-V1 MDR subline cytotoxicity; KB-V1 MDR cells viability, CellTiter-Glo, 72 h; Potency, µM (doses to about 46.1 µM), usual class: cytotoxic; 400,000 tested, 3.4% active; AID 1347076; also: % is scaled to controls: 0 for no effect and ±100 for the full control effect; nearly all actives have a fitted effect of over 60% in size
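In this primary screen, KB-V1 cells overexpressing P-gp are incubated with library compounds (lowest to highest concentration) for 72 h at 37 degrees C before a luminescent ATP viability read.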
KB-3-1 cytotox – kills parental KB-3-1 adenocarcinoma cells; KB-3-1 viability, CellTiter-Glo ATP luminescence, 72 h; Potency, µM (series often up to 46.1 µM), actives largely listed as cytotoxic; 400,000 tested, 1.4% active; AID 1347075; also: % is scaled to controls: 0 for no effect and ±100 for the full control effect; nearly all actives have a fitted effect of over 60% in size
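Parental KB-3-1 adenocarcinoma cells in phenol-red-free DMEM with 10% FBS were pin-treated with compounds at several concentrations, incubated 72 h at 37 °C, and viability read by CellTiter-Glo luminescence; concentration-effect curves were fitted after normalization.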
SW480 rerep – induces DNA re-replication in SW480 colon adenocarcinoma cells. 340,000 tested, 1.8% active. AID 624297. Potency, µM (highest dose often 46.1 µM), for inactives: at the top dose re-replication activation, actives largely listed as activators. SW480 DNA re-replication, Hoechst DNA content imaging, 48 h; also: % of control where 0% means no effect; nearly all actives have a fitted effect of over 55% in size
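Cells (250 per well) received 23 nL compound or DMSO by pin tool and were kept 48 hr at 37 C, 5% CO2. Nuclei were then stained with Hoechst for 40 min and scanned for DNA content.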
* = called active by the depositor; i = inactive; ? = inconclusive; · = no result shown; [ ] = remark or other dose. Shown are actives, neighbours in structure and some others; about 7.9% of the full set was active somewhere. Calls follow the shape of the dose curve; as a rule, active = well fitted curve in the direction sought with a large enough effect; inconclusive = small, poorly fitted or top-dose-only effect, or another doubt; inactive = no such curve, though single readings can be large; an effect the other way counts as inactive or inconclusive. Potency is read from the fitted curve at half-maximal effect.

SMILES	MCF10A rerep	HT1080NT lethal	HT1080 IDH1KD tx	KB-V1 MDR tox	KB-3-1 cytotox	SW480 rerep
Cn1nc(C(C)(C)C)cc1C(=O)NCc1ccc(N2CCCC2=O)cc1	1%	?	?	0.58µM*	0.65µM*	13%
COc1ccc(-c2cc(C#N)nc(Oc3ccc(Cl)cc3)n2)cc1	13%	6%	-1%	i	i	21%
CCOc1ccccc1NC(=O)c1cc(C(=O)c2cc(Br)ccc2O)coc1=N	7.3µM*	-11%	-28%	?	?	?
COc1cccc2[nH]c3c(N4CCC(C(N)=O)CC4)ncnc3c12	-11%	5%	12%	i	i	-3%
CC/C(=N\Nc1ccnc2cc(Cl)ccc12)c1ccc(O)cc1	?	18µM*	16µM*	i	?	?
CCOC(=O)C(C(=O)OCC)c1cc(Br)c2noc3c2c1C(=O)c1ccccc1-3	?	9.2µM*	12µM*	?	5.2µM*	?
COc1ccc2c(c1)-c1c(ssc1=S)C(C)(C)N2S(=O)(=O)c1ccc(C)cc1	5.2µM*	?	6.5µM*	5.8µM*	?	7.3µM*
CCN1CCS/C1=C/C=C/C1=[N+](CC)CCS1	9%	·	·	i	?	3%
N=c1c(C(=O)NC2CCCCC2)cc2c(=O)n3ccccc3nc2n1Cc1cccnc1	?	0%	-1%	i	i	15µM*
COc1cc(NC(=O)C2CCCN(S(=O)(=O)c3ccc4c(c3)CCCN4C(C)=O)C2)cc(OC)c1 (configuration not stated)	16%	-6%	-4%	i	i	28%
Cc1cc(C)cc(NC(=O)CSc2nnc(CN3CCOCC3)n2C)c1	13%	-4%	1%	i	i	-12%
CC[n+]1ccc(/C=C/c2c[nH]c3ccccc23)cc1	?	?	-28%	i	1.8µM*	?
Cn1c(C(=O)N2CCCC(C(=O)NCCCc3ccccc3)C2)cc2sccc21 (configuration not stated)	-6%	-22%	-17%	21µM*	i	-2%
c1ccc2c(c1)NC1(CCCCCC1)n1c-2nc2ccccc21	1%	0%	-9%	i	i	-6%
COc1ccc2cc(C(C)C(=O)Nc3cccc(S(=O)(=O)N(C)C)c3)ccc2c1 (configuration not stated)	?	?	-22%	13µM*	21µM*	-5%
COc1cccc(C(C)(O)c2nc(-c3cc(F)cc(F)c3)cs2)c1 (configuration not stated)	·	23µM*	?	i	i	·
CN1CCN(C(=O)CCN2C(=O)/C(=C\c3ccccc3F)SC2=S)CC1	23µM*	-13%	?	i	?	?
CCCN(CC(=O)Nc1ccccc1OC)C(=O)CCNC(=O)c1ccccc1OC	0%	3%	5%	i	i	-4%
Cc1ccc(NC(=O)CSCC(=O)Nc2ccccc2C(=O)NC2CC2)cc1	3%	10%	5%	?	i	-4%
CCOC(=O)c1c(N)n(-c2ccc(N)cc2)c2nc3ccccc3nc12	-7%	0%	-3%	i	i	-325%
Cc1nc2sc(-c3ccccc3)cc2c(=O)[nH]1	26µM*	?	?	16µM*	?	?
CCCn1nc(NC(=O)c2cccs2)c2cc3ccccc3nc21	5.8µM*	-1%	3%	?	i	15µM*
CCN(C(=O)Cn1c(SCC(=O)Nc2ccc(OC)cc2)nc2ccccc21)c1cccc(C)c1	·	·	·	i	i	·
COCCCn1c(=N)c(C(=O)NCC2CCCO2)cc2c(=O)n3cc(C)ccc3nc21 (configuration not stated)	·	·	·	?	i	·
O=C(CCN1C(=O)/C(=C/c2ccc(F)cc2)SC1=S)NC1C=CS(=O)(=O)C1 (configuration not stated)	?	3%	-3%	?	i	27%
SMILES	MCF10A rerep	HT1080NT lethal	HT1080 IDH1KD tx	KB-V1 MDR tox	KB-3-1 cytotox	SW480 rerep
CCCNC(=O)c1c(N)n(-c2ccc3c(c2)OCO3)c2nc3ccccc3nc12	17%	4%	2%	i	?	?
CCCCCCc1cc2cc(-c3nnc(-c4ccccc4O)o3)c(=O)oc2cc1O	0.73µM*	-2%	0%	13µM*	?	2.3µM*
COc1ccccc1[C@@]1(C)ON(c2ccccc2C(F)(F)F)C1=O	?	-22%	-20%	i	?	?
CN(C)c1nc(NCc2ccccc2)nc(N/N=C/c2ccc(Br)cc2)n1	4%	-5%	-8%	i	i	1%
C=CCC[C@@H](Cc1ccc(F)cc1)C(=O)OC[C@@H](Cc1c[nH]c2ccccc12)NC(=O)[C@H](CC=C)CC(=O)N[C@H](CO)Cc1ccccc1	16µM*	21µM*	?	i	?	-3%
CCOCCCNC(=S)N1CCCN(c2nc3c(C)c(C)ccc3cc2C#N)CC1	2%	-16%	-12%	i	i	?
Cc1ccc(NS(=O)(=O)c2cc([N+](=O)[O-])ccc2NNC(=S)Nc2cccc(Cl)c2)c(C)c1	-4%	?	?	?	i	·
CCCN1C/C(=C/c2ccc3c(c2)OCO3)C(=O)/C(=C/c2ccc3c(c2)OCO3)C1	?	?	?	?	23µM*	4.6µM*
Cc1ccccc1-c1nc(S(=O)(=O)c2ccccc2)c(NCCCN2CCOCC2)o1	-3%	-1%	0%	i	23µM*	5%
COc1cc(OC)cc(C(=O)Nc2nnc(NC(=S)Nc3ccccc3)s2)c1	10µM*	-9%	-15%	i	i	9%
CCCCN(C)Cc1c(O)ccc2c(-c3ccccc3)cc(=O)oc12	-2%	-14%	-21%	10µM*	?	-17%
O=C1C(=O)N(CCS(=O)(=O)c2ccccc2)c2ccc(F)cc21	?	-4%	-22%	i	?	?
CCCCn1nnnc1C(c1ccccc1)N1CCN(c2ccccn2)CC1 (configuration not stated)	·	15%	10%	i	i	·
COc1cccc(/C=N/NC(=O)CNC(=O)c2cccs2)c1O	0%	?	?	i	i	-7%
CCCN(C(=O)/C=C/c1ccc(S(=O)(=O)N(CC)CC)cc1)C1CCS(=O)(=O)C1 (configuration not stated)	-5%	4%	6%	23µM*	i	-5%
O=C(NCCc1ccccc1F)C1CC(=O)N(c2cccc(C(F)(F)F)c2)C1 (configuration not stated)	5%	2%	8%	13µM*	i	-1%
O=C(c1cn(-c2ccccc2)nc1-c1ccccc1)N1CCN(c2ccccn2)CC1	?	?	-23%	21µM*	?	?
CCOC(=O)C1=CC[C@@H](c2ccccc2Cl)N(S(=O)(=O)c2ccc(C)cc2)[C@H]1C(=O)OCC	4%	-2%	-12%	16µM*	?	0%
